Source: PubChem
NFkB transloc pot: enhances IL-1B driven NFkB nuclear translocation | HUVEC IL-1B NFkB p65 nuclear translocation imaging | activation, % at 2 µM | actives 0.3% (n = 94,000);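 active means activation above 40%, about the mean plus 3 SD, also judged a hit on visual image review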;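 further: percent activation is computed from the nuclear over cytoplasmic p65 intensity ratio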
Smad3 inh: blocks human Smad3 binding to FoxH1 peptide; actives 0.29% (n = 88,000); P84022; inhibition, % at 25 µM; AID 630; TR-FRET Smad3/Dy647-FoxH1 peptide binding, europium anti-His;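 active means compounds that reduce the energy-transfer binding signal between the protein and its labelled peptide by more than half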
Target sequence (P84022 whole entry, looked up): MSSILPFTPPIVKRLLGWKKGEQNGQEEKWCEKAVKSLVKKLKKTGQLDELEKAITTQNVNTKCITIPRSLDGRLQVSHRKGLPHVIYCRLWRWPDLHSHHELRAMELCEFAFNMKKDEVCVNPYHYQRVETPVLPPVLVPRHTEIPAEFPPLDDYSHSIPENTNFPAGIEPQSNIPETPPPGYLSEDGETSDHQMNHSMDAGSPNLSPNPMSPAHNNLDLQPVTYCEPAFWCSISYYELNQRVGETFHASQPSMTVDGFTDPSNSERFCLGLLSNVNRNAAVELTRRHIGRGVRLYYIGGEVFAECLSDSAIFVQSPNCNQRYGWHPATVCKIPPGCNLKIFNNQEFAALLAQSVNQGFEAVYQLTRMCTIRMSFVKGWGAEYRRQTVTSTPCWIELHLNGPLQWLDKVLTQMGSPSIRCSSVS
IL1B cytotox: HUVEC cytotoxicity counter-screen, IL-1B stimulated; HUVEC cell count loss, Hoechst imaging; cell count reduction, % at 2 µM; actives 0.41% (n = 94,000); AID 845;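 active means cell count reduction more than 3 SD above the screen-wide mean, cut at about 70% in these data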
NFkB transloc inh: blocks IL-1B driven NFkB nuclear translocation in HUVEC cells. inhibition, % at 2 µM. actives 0.43% (n = 94,000). HUVEC IL-1B NFkB p65 nuclear translocation imaging. AID 796;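 active means inhibition above about 30% together with a positive call from visual inspection of the well image, limit read from the data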;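 further: nuclear over cytoplasmic p65 intensity ratio measured by imaging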
Numbers stand for hits; – = inactive; · = no result given; [ ] = remark or other dose. An excerpt weighted towards active compounds, which were near 1.2% of everything screened.

SMILES | NFkB transloc pot | Smad3 inh | IL1B cytotox | NFkB transloc inh
CCOc1ccccc1N(CC(=O)OC)S(C)(=O)=O | – | – | 71.3 | 97.5
CCc1cc2cc(C)ccc2nc1SCC(=O)N1CCN(C(=O)c2ccco2)CC1 | – | – | – | –
CC1CCCCC1NC(=O)c1nn(C)c(=O)c2ccccc12 (stereo not drawn) | 78.2 | – | – | –
COc1ccccc1OCc1nc(Cc2ccc(Cl)cc2)no1 | 41.6 | – | – | –
O=C(c1cccc(C(F)(F)F)c1)N1CCOC12CCN(c1ncc(C(F)(F)F)cc1Cl)CC2 | – | – | – | 33.4
CSc1nc(N(C)NC(=O)c2ccc(Cl)cc2)c2ccccc2n1 | – | · | – | 34.1
CC12Cc3ccc4ccccc4c3C=C1C[N+](C)(C)C2 (stereo not drawn) | – | – | – | 49.3
C[N+](C)([O-])Cc1cc(-c2ccccc2)ccc1O | · | – | · | ·
CCn1c(=O)cc(SCC(=O)Nc2ccccc2N2CCN(C)CC2)c2ccccc21 | · | – | · | ·
Cc1csc(NC(=O)c2ccco2)n1 | 43.6 | · | – | –
CCOCc1cn(CC(=O)c2ccc(Cl)cc2)c(C)nc1=N | – | – | 81.4 | –
C1=Nc2c(NCc3ccccc3)ncnc2Oc2ccccc21 | – | – | 90.7 | 97.9
[Cu].c1ccc2c(c1)-c1nc-2nc2[n-]c(nc3nc(nc4[n-]c(n1)c1ccccc41)-c1ccccc1-3)c1ccccc21 | · | – | · | ·
CC(C)=CCNc1ncnc2c1c(C#N)cn2[C@H]1O[C@H](CO)[C@@H](O)[C@@H]1O | · | – | · | ·
O=C(O)/C=C/c1c2ccc(=O)c(O)c-2oc2c(O)c(O)ccc12 | · | – | · | ·
Cn1nc(C(=O)NCc2ccccc2)c2ccccc2c1=O | – | – | – | –
C[N@@+]1(CC[N@+]2(C)CCC[C@@H]2c2cccnc2)CCC[C@@H]1c1cccnc1 | · | 91.4 | · | ·
Cn1c(COc2ccc3ccccc3c2)nnc1SCC(=O)OC1CCCCC1 | 41.1 | – | – | –
O=C(O)C1=C/C(=C(/c2ccccc2)c2cc(C(=O)O)c(O)c3ccccc23)c2ccccc2C1=O | · | – | · | ·
COc1ccc2c(c1)[n+]([O-])c(/C(C)=N/NC(N)=S)c(C)[n+]2[O-] | · | 66.3 | · | ·
CCOC(=O)Cc1csc(NC(=S)NC(=O)c2ccc(F)cc2)n1 | – | · | – | –
O=C(O)c1ccc(C(=O)O)c(C(=O)c2ccccc2)c1 | – | – | 79.8 | –
CC(=O)[C@H]1CC[C@@H]2[C@]1(C)CC=C1[C@@]23C=C[C@@]2(C[C@H](O)CC[C@@]12C)[C@H](C(=O)O)[C@@H]3C(=O)O | · | – | · | ·
COc1ccc(C(=O)N2CCCCC2)cc1S(=O)(=O)Nc1cccc(C(=O)O)c1 | – | – | – | –
CCOC(=O)c1[nH]c2cc3c(cc2c1NC(=O)CN1CCC(C)CC1)OCO3 | – | · | 85.6 | 97.9
SMILES | NFkB transloc pot | Smad3 inh | IL1B cytotox | NFkB transloc inh
CC1=C(CC[C@H](C)CO)O[C@@H]2C[C@@H]3[C@H]4CC[C@H]5C[C@@H](O)CC[C@]5(C)[C@@H]4CC(=O)[C@@]3(C)[C@H]12 | · | 98.7 | · | ·
Cc1csc(NC(=O)c2ccccc2C(=O)O)n1 | – | – | 86.3 | –
OC[C@@H]1O[C@H](n2cnc3c(/C=C(\O)c4ccccc4)ncnc32)[C@H](O)[C@H]1O | · | – | · | ·
Nc1[nH]c(=S)[nH]c(=O)c1N=Nc1c(Br)cc(S(N)(=O)=O)cc1Br | · | 54.0 | · | ·
O=C(NCc1ccccc1)c1cnsn1 | – | – | 89.3 | –
CCOC(=O)Cc1csc(NC(=S)NC(=O)c2ccccc2C)n1 | – | · | – | 50.0
C[N@@+]1(Cc2ccc(Cl)c(Cl)c2)CCC[C@@H]1c1ccc[n+](Cc2ccc(Cl)c(Cl)c2)c1 | · | – | · | ·
CC(CCc1ccccc1)NC(=O)c1cccnc1 (stereo not drawn) | – | – | – | 58.2
COC(=O)[C@H]1[C@@H]2C[C@H]3c4[nH]c5ccccc5c4CCN3C[C@H]2CC[C@@H]1OS(=O)(=O)O | · | – | · | ·
CN(C)CCN1C(=O)CC[C@@]2(C)C1=CC[C@H]1[C@H]2CC[C@@]2(C)[C@H]1CC[C@]2(C)O | · | – | · | ·
CCCOC(=O)c1ccc(NC(=O)c2cn(CC)c3nc(C)ccc3c2=O)cc1 | – | 60.8[fluorescence artefact?] | – | –
NC(=[SH+])[N-]/N=C/c1ccccn1.O=S(=O)(O)O.[Fe] | · | – | · | ·
CCn1cc(C(=O)OCc2ccc(F)cc2)c(=O)c2ccc(C)nc21 | – | – | 86.3 | –
Cc1ccc(S(=O)(=O)NCCN2CCOCC2)cc1 | – | – | – | 31.4
COc1cc(S(=O)(=O)Nc2cccc(C(=O)O)c2)c(OC)cc1Cl | – | – | 87.6 | 49.0
O=C(OC1CCN(c2ncc(C(F)(F)F)cc2Cl)CC1)c1cccc(C(F)(F)F)c1 | – | · | – | –
c1ccc(Cc2nnc3sc(-c4cccnc4)nn23)cc1 | – | – | 91.3 | –
CC1CCN(Cc2nc3c(c(=O)n(C)c(=O)n3C)n2CCN2CCOCC2)CC1 | · | – | · | ·
C[C@]1(c2ccccc2)O[C@@H]2C[C@H]3[C@@H]4CCC5=CC(=O)C=C[C@@]5(C)[C@@]4(F)[C@H](O)C[C@]3(C)[C@]2(C(=O)CO)O1 | · | – | · | ·
Cc1ccc(S(=O)(=O)NCCCN2CCOCC2)c(C)c1 | · | – | · | ·
COc1ccc(/C=N/NC(=O)O)cc1 | · | – | · | ·
CCOc1ccccc1N(CC(=O)N1CCCCCC1)S(C)(=O)=O | – | – | – | –
CCc1cc2cc(C)cc(C)c2nc1SCC(=O)N1CCCC1 | – | – | 94.8 | –
Cc1ccc(C(=O)N2CCN(c3ccc(Cl)cc3)CC2)cc1 | – | – | 88.1 | –
COc1cccc2c1C(=N)c1c(O)c3c(c(O)c1C2=O)C[C@](O)(C(C)=O)C[C@@H]3O[C@@H]1C[C@H](N)[C@@H](O)[C@H](C)O1 | · | – | · | ·
SMILES | NFkB transloc pot | Smad3 inh | IL1B cytotox | NFkB transloc inh
COc1ccc(/C(C)=N/NC(=O)c2nc(C)cc(C)n2)cc1 | – | – | – | –
O=C(Nc1ccc(F)cc1)c1cccc2c1C(=O)N(Cc1ccccn1)C2 | – | – | 94.4 | –
CCn1cc(C(=O)Nc2cccc(C(=O)OC)c2)c(=O)c2ccc(C)nc21 | · | – | · | ·
Cc1cccc2c1Oc1ccccc1[C@H]2NC(=O)c1ccc([N+](=O)[O-])cc1 | · | – | · | ·
COc1ccc(Cc2noc(COc3ccc(Cl)cc3)n2)cc1 | – | – | – | –
COc1ccc2c(c1)c1ncn(CCN3CCNCC3)c(=O)c1n2C | – | – | 92.4 | –
CCN(c1ccc(C)c(C)c1)S(=O)(=O)c1ccc2c(c1)CCN2C(=O)CCC(=O)O | 53.7 | – | – | –
c1ccc(CNc2ncnc3nc[nH]c23)cc1 | – | – | – | –
CCN(c1ccc(OC)cc1)S(=O)(=O)c1ccc2c(c1)CCN2C(=O)CCC(=O)O | – | · | – | –
N[C@@H](CSC1(c2ccc(Cl)cc2)c2ccccc2-c2ccccc21)C(=O)O | · | – | · | ·
Cc1ccc(S(=O)(=O)N2CCSC2C(=O)O)cc1 (stereo not drawn) | – | – | 74.9 | –
CSc1nc(N(C)NC(=O)c2ccccc2)c2ccccc2n1 | – | · | – | –
O=C(CSc1nc2ccccc2s1)c1sc2sc3ccccc3[n+]2c1O | · | 96.3 | · | ·
OC(COc1ccc(C2C=CCC2)cc1)CN1CCCCC1 (stereo not drawn) | – | 66.9 | – | –
CC(=O)Nc1nc2n(n1)C(c1ccc(Cl)cc1)C=C(C)N2 (stereo not drawn) | – | 63.3 | – | –
C=C(C)CN(CC#N)CC(=C)C | · | – | · | ·
